# The campaign covered roughly 310,000 compounds. About 14,000 (4.5%) showed an effect of 50% or more. Effects have a minus sign here. The sample as a whole holds a higher share of strong results than the screen did.
# Target: human ether-à-go-go-related gene (hERG) potassium channel (human, UniProt Q12809)
# Assay: primary screen, population patch clamp on CHO cells stably expressing hERG; higher = less effect of the substance
# 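Note: peak tail current of the secondary pulse compared with the same well before compound.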
# Chain of human ether-à-go-go-related gene (hERG) potassium channel (Q12809 whole entry, looked up): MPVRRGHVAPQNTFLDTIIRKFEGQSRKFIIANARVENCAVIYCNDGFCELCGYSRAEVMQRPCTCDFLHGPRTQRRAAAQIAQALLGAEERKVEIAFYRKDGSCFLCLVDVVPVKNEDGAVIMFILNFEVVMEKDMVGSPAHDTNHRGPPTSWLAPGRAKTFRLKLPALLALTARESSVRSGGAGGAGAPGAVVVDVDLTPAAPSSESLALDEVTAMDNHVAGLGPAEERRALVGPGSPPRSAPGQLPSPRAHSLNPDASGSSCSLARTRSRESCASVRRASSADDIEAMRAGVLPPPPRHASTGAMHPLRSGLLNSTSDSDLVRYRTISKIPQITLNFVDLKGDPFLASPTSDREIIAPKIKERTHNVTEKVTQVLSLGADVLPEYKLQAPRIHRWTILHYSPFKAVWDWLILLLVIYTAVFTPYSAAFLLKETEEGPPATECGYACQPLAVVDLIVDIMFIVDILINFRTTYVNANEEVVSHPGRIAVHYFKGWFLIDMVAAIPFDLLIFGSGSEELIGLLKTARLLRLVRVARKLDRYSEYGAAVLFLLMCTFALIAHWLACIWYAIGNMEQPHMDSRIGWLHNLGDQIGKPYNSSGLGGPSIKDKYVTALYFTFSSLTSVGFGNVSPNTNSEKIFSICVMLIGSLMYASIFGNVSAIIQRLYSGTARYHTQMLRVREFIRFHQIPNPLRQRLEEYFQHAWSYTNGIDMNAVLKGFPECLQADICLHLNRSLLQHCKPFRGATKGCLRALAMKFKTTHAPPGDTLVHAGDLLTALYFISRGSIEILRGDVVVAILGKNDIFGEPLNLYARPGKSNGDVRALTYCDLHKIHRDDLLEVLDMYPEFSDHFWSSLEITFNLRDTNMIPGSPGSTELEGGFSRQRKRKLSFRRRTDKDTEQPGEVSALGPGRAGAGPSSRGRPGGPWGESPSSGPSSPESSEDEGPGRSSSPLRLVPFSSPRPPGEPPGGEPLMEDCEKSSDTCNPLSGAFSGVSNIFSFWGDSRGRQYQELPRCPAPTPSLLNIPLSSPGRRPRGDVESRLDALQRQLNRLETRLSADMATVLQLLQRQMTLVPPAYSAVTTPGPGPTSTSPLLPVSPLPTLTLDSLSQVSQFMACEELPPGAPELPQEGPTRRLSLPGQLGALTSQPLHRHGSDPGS
row,Structure (SMILES),"hERG current change (%, negative = inhibition) at 10uM"
1,CCc1nnc(SCc2ccc(OC(C)C)cc2)n1N,9.36%
2,O=C(O)CCC(NS(=O)(=O)c1ccc(N2CCCC2=O)cc1)C(=O)O (stereo not shown),-7.11%
3,CN(c1ccccc1)S(=O)(=O)c1ccc(Cl)c(C(=O)NCC(c2ccco2)N2CCCC2)c1 (stereo not shown),-50.9%
4,CC(C)n1cnnc1SCC(=O)NCC(=O)Nc1ccc(F)cc1,11.2%
5,CC(C)(C)C(=O)N1CCN(CCN2C(=O)c3cccc4cccc(c34)C2=O)CC1,3.09%
6,Cc1ccc2[nH]c3c(c2c1)CN(C(=O)CN1CCN(C(=O)c2ccco2)CC1)CC3,-5.97%
7,CCC(=O)N(Cc1cc2ccc(C)cc2n2nnnc12)C1CCCCC1,-32.3%
8,Cc1ccc(OS(=O)(=O)c2ccccc2)c(/C=N/N=C2\NC(=O)C(C)S2)c1 (stereo not shown),-0.524%
9,CCn1cc(CN2CCN(Cc3cccc(OC)c3)C(CCO)C2)c(C)n1 (stereo not shown),-14.4%
10,COc1cccc(NC(=O)c2cc([N+](=O)[O-])ccc2NC(=O)CNCC2CCCO2)c1 (stereo not shown),-16.4%
11,c1ccc(-c2nc(NCCCn3ccnc3)c3ccccc3n2)cc1,-59.3%
12,Cc1onc(-c2ccccc2Cl)c1C(=O)Nc1nnc(-c2ccc(Cl)cc2Cl)s1,17%
13,O=C(NCC(c1cccnc1)N1CCN(c2ccccc2)CC1)OCc1ccccc1 (stereo not shown),-45.9%
14,Cc1ccc(S(=O)(=O)NNC(=O)c2ccc3ccccc3n2)cc1,3.47%
15,Cl.OC(CN1CCNCC1)Cn1c2ccccc2c2ccccc21 (stereo not shown),-6.23%
16,Cc1nc2ccc(S(=O)(=O)N(C)CC(=O)N3CCc4ccccc4C3)cc2s1,-53.2%
17,CN(C)S(=O)(=O)c1ccc(N2CCCC2)c(C(=O)NC(c2ccccc2)c2ccccc2)c1,6.73%
18,CCn1nc(CC(=O)O)c2ccccc2c1=O,22.9%
19,CCC(C)N=Cc1c(Nc2ccccc2)nc2c(C)cccn2c1=O (stereo not shown),17.6%
20,CC(=O)c1cn(CC(=O)NCc2cccnc2)c2ccccc12,3.67%
21,COc1ccccc1/C=N/NC(=O)COCC(=O)N/N=C/c1ccccc1OC,3.56%
22,CCOC(=O)c1c(NC(=O)CN2CCN(C(=O)c3ccco3)CC2)sc2c1CCCC2,-8.72%

row,Structure (SMILES),"hERG current change (%, negative = inhibition) at 10uM"
1,COc1ccc(NS(=O)(=O)c2cc(NC(=O)c3ccc(=O)[nH]c3)ccc2C)cc1,15.1%
2,COc1ccc(-c2nc3ccccn3c2NCc2ccc3c(c2)OCO3)cc1,-82.4%
3,Cc1ccc(C)c(NC(=S)NNc2ccc(F)cc2F)c1,5.57%
4,Cc1noc(C)c1CSCC(=O)Nc1nc2ccc(Oc3ccccc3)cc2s1,-13.6%
5,CC(C)[C@H](NC(=O)C1CC(=O)N(c2ccc(F)cc2)C1)C(=O)N1CCCCC1 (stereo partly shown),7.29%
6,COC(=O)c1cc(-c2ccc(Br)cc2)on1,8.48%
7,C=CCNC(=O)C1CCN(c2cc(C)nc(-c3ccccc3)n2)CC1,-58.2%
8,CCN(C(=S)Nc1ccc(OC(F)F)cc1)C1CCCCC1,-22.8%
9,O=c1c2c3c(sc2[nH]c(=S)n1Cc1ccco1)CCC3,6.17%
10,Cc1ccc(Cl)cc1NC(=S)N(CCCN1CCOCC1)Cc1ccccn1,-34.3%
11,CC(OC(=O)c1ccc(-n2cnnn2)cc1)C(=O)Nc1ccccc1F (stereo not shown),-23.2%
12,COc1ccc(C)c2sc(N(CCN(C)C)C(=O)c3cccc(N4C(=O)CCC4=O)c3)nc12.Cl,-57.9%
13,CC(C)Cn1cnc2sc3c(c2c1=N)CCCC3,-25.2%
14,O=c1[nH]c(CN2CCNCC2)nc2ccccc12,-23.4%
15,O=c1cc(-c2ccccc2)oc2ccccc12,-4.17%
16,O=C(Nc1nc(-c2ccccc2)cs1)c1ccc2c(=O)n3c(nc2c1)CCCCC3,-23.8%
17,Cc1ccnn1-c1ccc(C(=O)N2CCCN(S(=O)(=O)c3ccc(F)cc3)CC2)cc1,-69.7%
18,Cc1cccc(CN2CCc3c([nH]c4ccccc34)C2)c1,-33.4%
19,CN(c1ccc(OCC(=O)N2CCCCC2)cc1)S(=O)(=O)c1cccs1,-11.2%
20,O=S(=O)(Cc1cc(-c2ccccc2Cl)no1)c1ccccc1,-51%
21,O=C(Nc1ccc(Oc2ccccc2)nc1)C1CCN(Cc2ccco2)CC1,-30.8%
22,Cc1c(C#N)c2ccccc2n1CC(=O)NCC1CCCO1 (stereo not shown),16.8%

row,Structure (SMILES),"hERG current change (%, negative = inhibition) at 10uM"
1,O=C(CN1CCN(Cc2ccccc2Cl)CC1)N/N=C/c1cccs1,-20.4%
2,Cc1ccccc1C(=O)N1CCN(c2ccc(NC(=O)c3ccco3)cc2Cl)CC1,-43.2%
3,Cc1cccc(N2CCN(CCc3ccccc3)CC2)c1C,-75.1%
4,COc1cccc(-c2nnc(SCC3CNC(=O)O3)n2-c2ccc(Cl)cc2)c1 (stereo not shown),8.33%
5,CCCc1nc2c(c(=O)c3ccccc3n2C)c(=O)n1C1CCCCCC1,-10.1%
6,O=C(COc1ccccc1)NCC(=O)Nc1ccncc1,1.26%
7,Cc1cc(-c2n[nH]c(=S)n2/N=C/C=C/c2ccccc2)n[nH]1,6.76%
8,CS(=O)(=O)N(CC(=O)NCc1ccc2c(c1)OCO2)c1ccccc1,6.97%
9,CSc1nc2nc(-c3ccc(F)cc3)c(CCN3CCN(C)CC3)cn2n1,-2.66%
10,COc1ccc(NC(=O)CN(C)C(=O)/C=C/c2cn(Cc3ccccc3)nc2-c2cccnc2)cc1,-25.9%
11,O=C1COc2ccc(S(=O)(=O)Nc3ccc4c(c3)OCO4)cc2N1,19.4%
12,COC(=O)c1ccc(-c2noc(CN(Cc3ccncc3)CC3CCCO3)n2)cc1 (stereo not shown),-28.5%
13,O=C1CCCN1CCCNC(=S)Nc1ccc(Br)cc1Cl,-2.97%
14,CCOC(=O)c1sc(NC(=O)CSc2nnnn2-c2ccccc2)c(C(=O)OCC)c1C,4.34%
15,CC1CCCN(Cc2cnc(Cl)s2)C1 (stereo not shown),13%
16,O=c1cccc(-c2ccccc2)[nH]1,-2.53%
17,O=C(NCc1ccccc1)C(c1ccccn1)N(C(=O)c1csnn1)c1ccccc1F (stereo not shown),-5.45%
18,O=C(COC(=O)CCNS(=O)(=O)c1ccccc1)Nc1ccc(OC(F)F)cc1,-60.3%
19,O=C1NC(=Nc2ccccc2)S/C1=C/c1cccnc1,15.9%
20,CC(C(=O)Nc1cccnc1)n1cc([N+](=O)[O-])cn1 (stereo not shown),17.7%
21,COc1ccccc1N1CCN(C(=O)CN2C(=O)c3cccc4cccc(c34)C2=O)CC1,16.9%
22,Cn1c(O)c(C=NC2C(=O)C3(C)CCC2C3(C)C)c(=O)n(C)c1=O (stereo not shown),-0.548%

row,Structure (SMILES),"hERG current change (%, negative = inhibition) at 10uM"
1,CCOC(=O)c1sc2nc(C)nc(N3CCN(c4ncccn4)CC3)c2c1C,1.82%
2,CCOC(=O)c1sc(NC(=O)c2ccc(C)o2)nc1C,-5.35%
3,O=C(/C=C/c1ccc2c(c1)OCO2)Nc1cccnc1,-66.4%
4,COC(=O)c1ccc(C)c(NC(=O)CCc2ccc(OC)c(OC)c2)c1,6.37%
5,CCn1c(SCC(=O)Nc2cccc(NC(=O)c3ccco3)c2)nnc1-c1cccs1,-79.8%
6,CN(CC(=O)Nc1ccccc1Br)C(=O)c1ccccc1-c1nc2ccccc2s1,-26.3%
7,CCOC(=O)C1CCN(CCC(=O)Nc2ccc(Br)c(C)c2)CC1,-62.8%
8,Cc1c(C(=O)N2CCC3(CC2)CC(=O)c2ccccc2O3)cccc1[N+](=O)[O-],-83.2%
9,CC(C)Oc1cccc(C(=O)C2CCCN(Cc3cnn(C(C)C)c3)C2)c1 (stereo not shown),-36.3%
10,COc1cc(C(=O)CSc2nncn2C)cc(OC)c1OC,6.63%
11,S=C(c1ccc(Br)cc1)N1CCN(Cc2ccccc2)CC1,-36.3%
12,Cc1ccc(NC(=O)C(C)Sc2nnc(C)n2C2CC2)cc1S(=O)(=O)N1CCOCC1 (stereo not shown),-13.9%
13,Cc1ccccc1C(=O)N1CCC(C(=O)N(C)CC(=O)Nc2cccc(F)c2)CC1,12.4%
14,CN1CCN(C2=Nc3ccccc3Oc3ccc(Cl)cc32)CC1.O=C(O)CCC(=O)O,-6.25%
15,CN(C(=O)CSc1nc2ccc([N+](=O)[O-])cc2s1)C1CCS(=O)(=O)C1 (stereo not shown),-55.9%
16,CCOC(=O)c1c(NC(=O)c2ccco2)sc2c1CCCCC2,9.58%
17,COc1ccc(S(=O)(=O)N2CCC(Cc3ccccc3)CC2)cc1NC(C)=O,20.5%
18,Cc1nn(-c2ccccc2)c(C)c1C(=O)OCC(=O)Nc1ccccc1,-7.85%
19,CC1=CC(C)(C)N(C(=O)C(C)N2C(=O)c3ccccc3C2=O)c2ccc(C)cc21 (stereo not shown),2.88%
